In the library only some 2% were active in any assay of this set; here they are far more common.
DAGLB inhibitor – DAGLB lipase inhibitors, primary screen, biochemical, fluorescence, HTS; HEK293T DAGLB membrane lysate, EnzChek fluorogenic substrate; inhibition, % at 5.17 µM; 340,000 compounds, 0.059% hits; AID 504411, 2011; in the data active means inhibition above about 34%;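 further: 0% = enzyme with vehicle and 100% = wells lacking enzyme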
Target sequence (Q8NCG7 whole entry, looked up): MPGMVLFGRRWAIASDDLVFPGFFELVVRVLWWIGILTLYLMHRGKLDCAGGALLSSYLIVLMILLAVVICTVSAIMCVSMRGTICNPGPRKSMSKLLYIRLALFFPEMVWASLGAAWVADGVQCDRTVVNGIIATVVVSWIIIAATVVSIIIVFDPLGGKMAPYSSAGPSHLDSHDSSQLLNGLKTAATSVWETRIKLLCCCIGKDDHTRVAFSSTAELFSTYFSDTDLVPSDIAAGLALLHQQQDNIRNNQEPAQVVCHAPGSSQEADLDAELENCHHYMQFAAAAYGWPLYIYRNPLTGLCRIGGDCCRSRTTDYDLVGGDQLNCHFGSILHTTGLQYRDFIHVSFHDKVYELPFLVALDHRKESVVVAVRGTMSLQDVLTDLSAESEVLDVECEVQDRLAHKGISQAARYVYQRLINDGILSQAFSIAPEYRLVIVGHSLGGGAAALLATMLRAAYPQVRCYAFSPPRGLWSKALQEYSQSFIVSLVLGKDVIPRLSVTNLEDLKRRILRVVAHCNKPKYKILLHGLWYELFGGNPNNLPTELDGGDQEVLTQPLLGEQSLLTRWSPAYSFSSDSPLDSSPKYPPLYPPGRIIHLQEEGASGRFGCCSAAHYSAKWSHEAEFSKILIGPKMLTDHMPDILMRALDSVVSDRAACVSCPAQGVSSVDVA
ARNT-TACC3 inh – disruptors of ARNT/TACC3 protein interaction, primary screen, biochemical, AlphaScreen, single concentration; 390,000 compounds, 0.66% hits; inhibition, % at 9.99 µM; AlphaScreen His-ARNT PAS-B/GST-TACC3 binding, luminescence; TACC3 fragment carries E629A point mutation;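 active means mean inhibition of replicates at least 50% and at least half of replicates each reaching 50%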;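 further: 0% = complete ARNT plus TACC3 wells and 100% = ARNT alone without TACC3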
NadD inh – inhibitors of S. aureus NadD, primary screen, biochemical, colorimetric, uHTS | 360,000 compounds, 0.78% hits | Nicotinate-nucleotide adenylyltransferase NadD (Staphylococcus aureus N315) | purified NadD enzyme, colorimetric absorbance read-out | inhibition, % at 20 µM | AID 602399, 2012; in the data active means inhibition above about 26%
Neddyl block – inhibitors of cullin neddylation, primary screen, biochemical, TR-FRET, uHTS, NAE and Ubc12. inhibition, % at 25 µM. AID 651699, 2012. 360,000 compounds, 0.58% hits. NEDD8-conjugating enzyme Ubc12 (Homo sapiens) + NEDD8-activating enzyme E1 regulatory …; in the data active means inhibition above about 36%
sPLA2-III inh – human group III sPLA2 inhibitors, primary screen, biochemical, QFRET, BODIPY PC-A2 liposome substrate; Group 3 secretory phospholipase A2 (Homo sapiens), Q9NZ20; QFRET BODIPY PC-A2 liposome hydrolysis, fluorescence; inhibition, % at 12.2 µM; 370,000 compounds, 0.56% hits;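 active means inhibition above mean plus 3 SD of compounds lying within the high and low control bounds, cut at about 19% in these data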;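 further: 0% = median of test compound wells and 100% = no enzyme DMSO wells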
NadD inh conf – inhibitors of S. aureus NadD, confirmation, biochemical, colorimetric, single concentration; shares compounds with NadD inh; inhibition, % at 20 µM; purified S. aureus NadD, colorimetric enzyme assay; 2,000 compounds, 13% hits; AID 624309, 2012; in the data active means inhibition mostly above about 42%, no sharp cut-off; inactive means mostly below about 42%
An asterisk follows results filed as active; nt = no result shown.

SMILES	DAGLB inhibitor	ARNT-TACC3 inh	NadD inh	Neddyl block	sPLA2-III inh	NadD inh conf
Cc1cccn2c(=O)c3cc(S(=O)(=O)c4ccccc4)c(=N)n(Cc4ccc(F)cc4)c3nc12	1	4	32*	24	4	13
Cc1cc(-c2cc(N)n(-c3ccccc3)n2)c(C)n1C1CCCC1	5	7	32*	0	5	12
C[C@@H]1CCCCO[C@H](CN(C)Cc2ccc3c(c2)OCO3)[C@H](C)CN([C@H](C)CO)C(=O)c2cc(NC(=O)Nc3ccc(F)cc3)ccc2O1	nt	20	nt	nt	nt	nt
O=C(Nc1ccc(Cl)cc1)c1nc[nH]c1C(=O)Nc1ccccc1F	-5	nt	5	nt	-4	nt
Cc1c(N=C2N=C(NC(=O)c3cccs3)c3ccccc32)c(=O)n(-c2ccccc2)n1C	5	-32	31*	-64	-4	12
Cc1ccc([N+](=O)[O-])cc1-c1ccc(/C=C(\C#N)c2[nH]nc(N)c2C#N)o1	0	-2	28*	-2	-6	5
C[C@H]1CN([C@@H](C)CO)S(=O)(=O)c2ccc(C3=CCCCC3)cc2O[C@H]1CN(C)C(=O)C1CCCCC1	nt	11	nt	nt	nt	nt
Cc1ccc(CN2C(=O)C(Cc3ccccc3)Nc3ncnc(N4CCN(c5ccccc5)CC4)c32)cc1 (configuration not stated)	-3	-25	28*	-3	11	10
CCOc1ccc2oc(C(=O)Nc3ccc(N4CCOCC4)cc3)c(C)c2c1	2	0	7	17	-2	nt
NC(=O)[C@H]1CC2(CC(c3cccc(NC(=O)COc4ccc(Cl)cc4)c3)=NO2)CN1C(=O)C(c1ccccc1)c1ccccc1 (some centres not stated)	1	5	33*	-22	-44	33
NC(CSC1(c2ccc(Cl)cc2)c2ccccc2-c2ccccc21)C(=O)O (configuration not stated)	-8	-4	41*	6	16	57*
Cc1cccc(/C=N/NC(=O)c2cc(-c3cccnc3)nc3c2c(C)nn3-c2ccccc2)c1	-1	-5	37*	nt	3	7
C[C@H]1c2cccc(O)c2C(O)=C2C(=O)C3(O)C(O)=C(C(N)=O)C(=O)[C@@H](N(C)C)[C@@H]3[C@@H](O)[C@@H]21 (some centres not stated)	1	26	-1	14	15	nt
Cc1ccccc1C(=O)Nc1nnc(CC(=O)N/N=C/c2cn(Cc3ccccc3)c3ccccc23)s1	12	-5	45*	9	-9	16
Cc1ccc(S(=O)(=O)N2[C@@H](c3ccc(C(C)(C)C)cc3)C(C(=O)O)=CC[C@H]2c2ccc(C(C)C)cc2)cc1	17	-1	51*	0	-33	33
Cc1cccn2c(=O)c3cc(S(=O)(=O)c4ccc(Br)cc4)c(=N)n(C4CCCCC4)c3nc12	1	2	27*	20	4	22
O=C(O)C(=O)/C(=C\c1cccc(Cl)c1)c1ccc2ccccc2n1	6	-2	0	nt	-49	nt
Fc1cc(F)c(F)c(SCCc2ccncc2)c1F	-1	-3	25*	-4	-3	10
CCCN1C[C@@H](C)[C@@H](OC)CN(C)C(=O)c2cc(NC(=O)C3CC3)ccc2OC[C@@H]1C	nt	-2	nt	nt	nt	nt
CCOc1ccccc1Nc1nc(-c2sc(NC(=O)c3cccc(Cl)c3)nc2C)cs1	4	-5	55*	3	2	0

From PubChem
